Assay [1] can be described thus: qHTS RealTime-Glo MT Cell Viability Assay in HEK293 cells - 16 hour (AID 1224872). Further: nearly all actives have a fitted effect of over 50% in size. Further: potency means the concentration at half of the fitted maximal effect. The gist of the method: (§1)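 Luminescence generated by NanoLuc from substrate produced by living HEK293 cells served as the viability signal. Each value reflects the reading at its stated time point during continuous 40 h compound exposure at 37 C.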
For orientation: In qHTS, concentration-response curves come from the screen itself.

A short description of assay [2]: qHTS RealTime-Glo MT Cell Viability Assay in HepG2 cells - 8 hour (AID 1224873). Further: nearly all actives have a fitted effect of over 55% in size. Further: potency means the concentration at half of the fitted maximal effect. The gist of the method:
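HepG2 cells mixed with RealTime-Glo MT reagents (NanoLuc plus cell-permeant prosubstrate) were seeded at 600 cells/well, incubated 5 h at 37 C/5% CO2, then pinned with compounds in DMSO; nonlytic luminescence tracked viability during 40 h treatment.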

A short description of assay [3]: qHTS RealTime-Glo MT Cell Viability Assay in HEK293 cells - 40 hour (AID 1224874). Further: nearly all actives have a fitted effect of over 50% in size. Further: potency means the concentration at half of the fitted maximal effect. The settings on record: RealTime-Glo luminescence; max response: stronger effect = lower value. In short, it runs like this: (§2)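 600 HEK293 cells per well, dispensed already mixed with RealTime-Glo MT reagents. Compound dosing came 5 h later. The same wells were read for luminescence at 0, 8, 16, 24, 32 and 40 h of exposure at 37 C.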

The nature of assay [4]: A CellTox Green Cytotoxicity Assay to monitor cytotoxicity in HEK293 cells - 24 hour (AID 1224875). Further: series mostly up to about 77 µM; nearly all actives have a fitted effect of over 45% in size. The gist of the method: (§3)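 Dead-cell fluorescence measured kinetically: asymmetric cyanine dye, HEK293, 600 cells/well, 5 h settle, 23 nL cpd/DMSO, 37 C, reads 0–40 h every 8 h.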
Assay [5] can be described thus: A CellTox Green Cytotoxicity Assay to monitor cytotoxicity in HepG2 cells - 16 hour (AID 1224876). Further: nearly all actives have a fitted effect of over 45% in size. Further: potency means the concentration at half of the fitted maximal effect. The gist of the method:
(§4)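 First, HepG2 cells (600/well) mixed with reagent were plated; second, after 5 h at 37 C they received compounds via pintool; third, fluorescence was measured at 0 h through 40 h at 8 h intervals.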

Assay [6] is described as follows: qHTS RealTime-Glo MT Cell Viability Assay in HepG2 cells - 32 hour (AID 1224877). Further: nearly all actives have a fitted effect of over 55% in size. Further: potency means the concentration at half of the fitted maximal effect. The gist of the method:
(§5)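 Tox21 10K library screened in qHTS format on HepG2 cells carrying RealTime-Glo reagents. Compounds were added after a 5 h preincubation, and the luminescent signal from continuous culture was measured repeatedly during 40 h treatment.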

The nature of assay [7]: A CellTox Green Cytotoxicity Assay to monitor cytotoxicity in HepG2 cells - 24 hour (AID 1224878). Further: nearly all actives have a fitted effect of over 45% in size. Further: potency means the concentration at half of the fitted maximal effect. In short, it runs like this:
as §4

A short description of assay [8]: A CellTox Green Cytotoxicity Assay to monitor cytotoxicity in HepG2 cells - 40 hour (AID 1224879). Further: nearly all actives have a fitted effect of over 40% in size. Further: potency means the concentration at half of the fitted maximal effect. The gist of the method: as §4
Assay [9] in a line: qHTS RealTime-Glo MT Cell Viability Assay in HEK293 cells - 0 hour (AID 1224880). Further: nearly all actives have a fitted effect of over 45% in size. Further: potency means the concentration at half of the fitted maximal effect. In short, it runs like this: as §2
Assay [10] in a line: A CellTox Green Cytotoxicity Assay to monitor cytotoxicity in HEK293 cells - 32 hour (AID 1224881). Further: nearly all actives have a fitted effect of over 40% in size. Further: potency means the concentration at half of the fitted maximal effect. In short, it runs like this:
as §3

Assay [11] in a line: A CellTox Green Cytotoxicity Assay to monitor cytotoxicity in HepG2 cells - 0 hour (AID 1224882). Further: nearly all actives have a fitted effect of over 35% in size. Further: potency means the concentration at half of the fitted maximal effect. In short, it runs like this: as §4
The nature of assay [12]: A CellTox Green Cytotoxicity Assay to monitor cytotoxicity in HEK293 cells - 8 hour (AID 1224884). Further: nearly all actives have a fitted effect of over 35% in size. Further: potency means the concentration at half of the fitted maximal effect. The gist of the method:
as §3

The nature of assay [13]: qHTS RealTime-Glo MT Cell Viability Assay in HepG2 cells - 16 hour (AID 1224885). Further: nearly all actives have a fitted effect of over 50% in size. Further: potency means the concentration at half of the fitted maximal effect. The gist of the method: as §5
A short description of assay [14]: qHTS RealTime-Glo MT Cell Viability Assay in HEK293 cells - 24 hour (AID 1224886). Further: nearly all actives have a fitted effect of over 50% in size. Further: potency means the concentration at half of the fitted maximal effect. The gist of the method:
as §1

Assay [15] in a line: qHTS RealTime-Glo MT Cell Viability Assay in HEK293 cells - 8 hour (AID 1224887). Further: nearly all actives have a fitted effect of over 50% in size. Further: potency means the concentration at half of the fitted maximal effect. In short, it runs like this: as §2
A short description of assay [16]: A CellTox Green Cytotoxicity Assay to monitor cytotoxicity in HEK293 cells - 16 hour (AID 1224888). Further: nearly all actives have a fitted effect of over 35% in size. In short, it runs like this:
as §3

A short description of assay [17]: qHTS RealTime-Glo MT Cell Viability Assay in HepG2 cells - 0 hour (AID 1224889). Further: nearly all actives have a fitted effect of over 50% in size. Further: potency means the concentration at half of the fitted maximal effect. The gist of the method: as §5
The nature of assay [18]: A CellTox Green Cytotoxicity Assay to monitor cytotoxicity in HepG2 cells - 8 hour (AID 1224890). Further: nearly all actives have a fitted effect of over 45% in size. Further: potency means the concentration at half of the fitted maximal effect. In short, it runs like this:
as §4

Assay [19] in a line: qHTS assay to identify small molecule antagonists of the estrogen receptor alpha (ER-alpha) signaling pathway using the BG1 cell line in the presence of 0.1 nM 17-beta-estradiol - cell viability counter screen (AID 1259241). Further: nearly all actives have a fitted effect of over 40% in size. Further: potency means the concentration at half of the fitted maximal effect. In short, it runs like this: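 VM7Luc4E2 cells (endogenous ER-alpha, 4×ERE-luciferase), hormone-starved 5 days in charcoal-stripped FBS, were treated with compounds plus 0.1 nM 17beta-estradiol for 22 hr at 37C; viability read in same wells as CellTiter-Fluor live-cell protease fluorescence.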

Assay [20] is described as follows: A CellTox Green Cytotoxicity Assay to monitor cytotoxicity in HepG2 cells - 32 hour (AID 1224883). Further: nearly all actives have a fitted effect of over 50% in size. Further: potency means the concentration at half of the fitted maximal effect. In short, it runs like this: as §4

Where “and” joins values, the source holds several entries; their conditions need not be identical. Identical values can stand only once. Results filed as inconclusive are left out. The source holds several records for some structures; these can differ, active in one and inactive in another. Calls of active or inactive are those of the source. The call rests on the fitted dose curve; in most records, active means well fitted curve in the direction sought with a large enough effect in the repeat runs; inconclusive means weak or mixed curves; inactive means no such curve, though single readings can be large; an effect the other way counts as inactive or inconclusive.
On the % scale 0 is the no-effect control and ±100 the full control effect.

Turning to `Cc1cccc(N(C)C(=S)Oc2ccc3ccccc3c2)c1`, the Potency result in assay [1], in assay [2], in [4], in assay [5], in assay [6] and in assay [7] was “inactive” in each case. Moreover, the Potency result in assay [8], in assay [9], in assay [10], in assay [11], in assay [12] and in [13] was “inactive” in each case. The Potency entry in assay [14], in assay [15], in assay [16], in assay [17] and in assay [18] was “inactive” in each case. Also, the max response in [3] is -21.9% (inactive) and -0.992% (inactive).

For `Cc1[nH]c(=O)c(C#N)cc1-c1ccncc1`, the Potency entry in [1], in [2], in assay [4], in assay [5], in [6] and in assay [7] was “inactive” each time. Moreover, the Potency entry in [8], in assay [9], in assay [10], in [11], in [12] and in assay [13] was “inactive” throughout. Further, the Potency entry in assay [14], in assay [15], in assay [16], in assay [17], in assay [18] and in assay [19] was “inactive” each time. The max response in assay [3] is 0.254% (inactive) and -5.73% (inactive).

For the compound `C/C=C/C(=O)O`, the Potency result in assay [1], in assay [2], in [4], in assay [5], in assay [6] and in assay [7] was “inactive” in each case. For the same compound, the Potency entry in assay [8], in [9], in [10], in assay [20], in assay [12] and in assay [13] was “inactive” in each case. In addition, the Potency entry in assay [14], in [15], in assay [16], in assay [17], in assay [18] and in [19] was “inactive” throughout. For the same compound, the max response in [3] is 2.91% (inactive) and 4.68% (inactive).

With `CCC(C)(O)CCCC(C)C` (stereo not given), the Potency result in assay [1], in [2], in assay [4], in [5], in assay [6] and in [7] was “inactive” throughout. The Potency result in assay [8], in assay [9], in [10], in assay [11], in [12] and in [13] was “inactive” throughout. Also, the Potency result in assay [14], in assay [15], in assay [16], in assay [17], in [18] and in assay [19] was “inactive” each time. Moreover, the max response in [3] is 0.571% (inactive) and 1.24% (inactive).

Consider `O=C(c1ccccc1)c1ccccc1O`, for which the Potency entry in assay [1], in assay [2], in assay [4], in [5], in assay [6] and in [7] was “inactive” in each case. Besides, the Potency entry in assay [8], in [9], in assay [10], in assay [11], in assay [20] and in assay [12] was “inactive” each time. Further, the Potency result in assay [13], in assay [14], in assay [15], in [16], in assay [17] and in [18] was “inactive” in each case. Moreover, in assay [19], the Potency result is “inactive”. Further, in assay [3], the max response was -15.9% (inactive) and -14.9% (inactive).

As for `COC(=O)C1=C(C)NC(C)=C(C(=O)OCCN(C)Cc2ccccc2)C1c1cccc([N+](=O)[O-])c1` (stereo not given), the Potency was 21.7 µM (active) and 16.9 µM (active) in assay [1]; 24.4 µM (active) and 19 µM (active) in [2]; 24.4 µM (active) and 16.9 µM (active) in assay [3]; 43.4 µM (active) in [6]; 48.7 µM (active) and inactive in [7]; 48.7 µM (active) and inactive in assay [8]. Moreover, the Potency in [9] was 5.46 µM (active) and 6.01 µM (active); in [13], 24.4 µM (active) and 10.7 µM (active); in assay [14], 21.7 µM (active) and 19 µM (active); in [15], 24.4 µM (active) and 19 µM (active); in [17], 6.13 µM (active) and 3.38 µM (active); in assay [19], 54.2 µM (active). The Potency result in assay [4], in assay [5], in assay [10], in assay [11], in assay [12] and in [16] was “inactive” each time. In assay [18], the Potency result is “inactive”.

Turning to `O=C(O)c1ccccc1Nc1cccc(C(F)(F)F)c1`, the Potency result in assay [1], in assay [2], in [4], in assay [5], in [6] and in assay [7] was “inactive” in each case. Moreover, the Potency result in assay [8], in assay [9], in assay [10], in assay [11], in assay [20] and in [12] was “inactive” throughout. The Potency result in assay [13], in assay [14], in [15], in assay [16], in [17] and in [18] was “inactive” throughout. Moreover, in assay [19], the Potency result is “inactive”. Moreover, the max response in assay [3] was -19.7% (inactive) and -3.43% (inactive).

With `Nc1ncn([C@@H]2O[C@H](CO)[C@@H](O)[C@H]2O)c(=O)n1`, the Potency result in assay [1], in assay [2], in assay [4], in [5], in [6] and in assay [7] was “inactive” in each case. For the same compound, the Potency entry in [8], in [9], in assay [10], in [20], in assay [12] and in [13] was “inactive” throughout. Moreover, the Potency result in assay [14], in assay [15], in assay [16], in assay [17], in assay [18] and in assay [19] was “inactive” throughout. The max response in [3] is -27.7% (inactive) and 4.66% (inactive).

On to `CCCCCCCCCCCO`, for which the Potency entry in [1], in assay [2], in assay [4], in [5], in assay [6] and in [7] was “inactive” in each case. Also, the Potency result in [8], in assay [9], in [10], in [11], in [20] and in assay [12] was “inactive” throughout. Also, the Potency entry in assay [13], in [14], in assay [15], in [16], in assay [17] and in [18] was “inactive” each time. For the same compound, the Potency result in assay [19] was “inactive”. Also, the max response in assay [3] is -2.32% (inactive) and 0.908% (inactive).

Regarding `CC1=CC2C3CC(C=C3C)C2C1` (stereo not given), the Potency result in assay [1], in assay [2], in assay [6], in assay [9], in [13] and in [14] was “inactive” each time. Besides, the Potency entry in [15] and in [17] was “inactive” in each case. Besides, the max response in [3] is 6.31% (inactive) and 1.24% (inactive). For the same compound, the Potency entry in assay [5] was “inactive and 24.5 µM (active)”; in assay [7], “inactive and 27.5 µM (active)”; in assay [8], “inactive and 38.9 µM (active)”; in assay [10] it was “inactive and 38.9 µM (active)”; in assay [11], “inactive and 27.5 µM (active)”; in [20], “inactive and 24.5 µM (active)”. Further, the Potency entry in assay [12] was “inactive and 43.6 µM (active)”; in assay [18] it was “inactive and 38.9 µM (active)”.

Source of the values: PubChem BioAssay (Tox21).
